Among the data in PubChem BioAssay (NCI) are growth values, retold here.

Values joined by “and” are separate entries in the source; they are usually repeats but may differ in a detail not shown here. Equal entries are not always repeated. About 83,000 compounds went through this panel and 20% of them were active in at least one assay; those are over-represented in the sample as a whole.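 For each line, cells grew in 96-well plates with the test compound present at a single concentration for 48 hours.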 Active and inactive are the calls of the source. The calls were made as follows: active = growth percent below 10; inactive = the rest.

The subject of one assay is PC-3 prostate. Nature of the assay: NCI-60 one-dose screen, 48 h (100 = growth as untreated, 0 = no growth, -100 = all killed). To be noted: 10 µM unless noted.
Consider `COc1ccc(/C(C#N)=C/c2ccccn2)cc1`, for which the growth was 104% (inactive) and 101% (inactive). As to `CC(=O)Oc1cc(C(=O)O)cc(OC(C)=O)c1OC(C)=O`, the growth was 93.4% (inactive) and 95.5% (inactive). Take `COc1ccc(Cn2c(NCCN=C(N)N)nc(=O)n(Cc3ccc(F)cc3)c2=O)cc1`: the growth is 83% (inactive) and 87.1% (inactive).

The test system of another assay is SK-MEL-5 melanoma. The description is as above. To be noted: 10 µM unless noted.
As to `CC1CCCC(=O)O1` (configuration not stated), the growth was 102% (inactive) and 108% (inactive). As to `Cc1ccc(S(=O)(=O)NCN2C(=O)c3ccccc3C2=O)cc1`, the growth was 112% (inactive). With `O=C(N/N=C/c1cccc2ccccc12)C1CC1`, the growth is 105% (inactive) and 96.6% (inactive). Take `CN(C)CCCNC1=C(Cl)C(=O)c2ccccc2C1=O`: the growth was -94.2% (active) and -100% (active).

Take `COc1ccc2nc(Cl)cc(C)c2c1`: the growth is 98.8% (inactive) and 120% (inactive). On to `CN(C)c1ccc(C(=C2C=CC(=[N+](C)C)C=C2)c2ccccc2Cl)cc1`, for which the growth is -100% (active) and -96.9% (active). Take `OCc1ccccn1`: the growth was 99.8% (inactive). `Nc1ccccc1SC1CC(=O)N(c2cccc3ccccc23)C1=O` (configuration not stated): the growth is 96.7% (inactive). In the case of `CC(=O)Nc1cccc2c1CCCC2`, the growth was 100% (inactive). For the compound `CCN1CCN(CCNc2nccc(-c3c(-c4cccc(O)c4)nc4sccn34)n2)S1(=O)=O`, the growth is 51% (inactive) and 32.4% (inactive).

`NC(=O)c1ccccc1OCC(O)CO` (configuration not stated): the growth was 101% (inactive). On the same count and under the same terms, with `Nc1ccccc1Nc1ccccc1` the figure was 89.5% (inactive) and 94.7% (inactive). Same read-out and setting: with `N/C(=N\N=C\c1ccc2c(c1)OCO2)N/N=C\c1ccc2c(c1)OCO2` the figure was 112% (inactive); with `N#C/C(=C/c1c(O)ccc2ccccc12)C(N)=O`, 94.1% (inactive); with `Oc1ccc(/C=C/c2ccccc2)cc1`, 56.1% (inactive) and 55.7% (inactive). `COc1ccc2ccccc2c1/C=N/N1CCCCC1`: the growth is 98.3% (inactive). Take `O=C(Nc1cccc(-n2ccc3c(NC(=O)c4ccccc4)nccc32)c1)c1ccc(Cl)c(C(F)(F)F)c1`: the growth was -92.4% (active) and 57.4% (inactive). Consider `CCOc1ccc(Nc2c3ccccc3nc3ccccc23)cc1`, for which the growth was 80.6% (inactive) and -65.9% (active) and 0.799% (active). Consider `CCOc1ccc2cc(-c3nn(CC4CCN(C)CC4)c4ncnc(N)c34)ccc2c1`, for which the growth is 87.2% (inactive) and -65.2% (active). With `C[N+](C)(C)CN1C(=O)c2ccccc2C1=O`, the growth is 102% (inactive). On to `S=C(S)N1CCCC1`, for which the growth is 79.7% (inactive) and 67.8% (inactive). The same measure, in the same setting: with `O=C1C2=C(C(=O)c3ccccc31)C(O)(S(=O)(=O)O)C(O)(S(=O)(=O)O)C1N=CC=CC21` (configuration not stated) the figure was 26.6% (inactive) and 29.7% (inactive); with `Cc1cc(O)c2c(c1)C(=O)c1cc(O)cc(O)c1C2=O`, 48.9% (inactive) and 59.9% (inactive). On to `CCN(CC)CCC(CNc1ccnc2cc(Cl)ccc12)c1ccc(OC)cc1` (configuration not stated), for which the growth was 38.3% (inactive) and 30.4% (inactive). Consider `O=[N+]([O-])c1ccc2nc3c4ccccc4c4ccccc4c3nc2c1`, for which the growth is 76.8% (inactive).

`COc1cc2nc(N3CCC[C@@H](NC(=O)C4COc5ccccc5O4)C3)nc(N)c2cc1OC` (some centres not stated): the growth is 99.5% (inactive) and 96.7% (inactive). With `NC(=S)NN=C1CCC(C2CCCCC2)CC1` (configuration not stated), the growth is 87.3% (inactive) and 87.8% (inactive). The same measure, in the same setting: as for `CCOC(=O)c1sc(N)nc1-c1ccccc1`, the figure is 100% (inactive). Same read-out and setting: with `Cc1ccc2nc3c(nc2c1)-c1cccc2cccc-3c12` the figure was 62.7% (inactive).

Take `CC(C)N=c1cc2n(-c3ccc(Cl)cc3)c3ccccc3nc-2cc1Nc1ccc(Cl)cc1`: the growth was 4.95% (active) and 12% (inactive) and -72.9% (active). In the case of `CCN(CC)CCCC(C)Nc1ccnc2cc(Oc3ccccc3)ccc12` (configuration not stated), the growth is -87.1% (active) and 79.6% (inactive). As for `CN1C(=O)C(N=Nc2ccc([N+](=O)[O-])cc2)SC1=S` (configuration not stated), the growth was 71.3% (inactive) and 73.7% (inactive).

For the compound `COc1ccccc1NC(=O)OCC#CCOC(=O)Nc1ccccc1OC`, the growth was 94.2% (inactive) and 88.6% (inactive).

For the compound `O[C@H](c1cc(C(F)(F)F)nc2c(C(F)(F)F)cccc12)[C@@H]1CCCCN1`, the growth was 84.9% (inactive) and 74.2% (inactive).

For the compound `N#C/C(=C1C=C/C(=N/O)C(Br)=C/1)c1ccccc1`, the growth is 53.6% (inactive).

`CC1=C[C@H]2c3c(c(O)c(O)c4oc5cc(O)cc(O)c5c(=O)c34)[C@H](c3cc(O)c(O)c4oc5cc(O)cc(O)c5c(=O)c34)[C@H]2C(C)(C)C1`: the growth was -84.2% (active) and -98.1% (active). Still for that read-out and setting: with `COc1ccc(/C(C#N)=C/c2ccccn2)cc1` the figure was 94.9% (inactive) and 99.9% (inactive).

Regarding `CC(=O)Oc1cc(C(=O)O)cc(OC(C)=O)c1OC(C)=O`, the growth was 99.5% (inactive) and 101% (inactive).

Take `COc1ccc(Cn2c(NCCN=C(N)N)nc(=O)n(Cc3ccc(F)cc3)c2=O)cc1`: the growth was 98.7% (inactive) and 99.9% (inactive).
